From PubChem BioAssay (NCI) come the findings set out here.

Molecules are shown by their SMILES. The panel holds about 83,000 compounds, 20% with a hit somewhere; the sample as a whole holds those more often.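 Plates (96-well) were seeded with cells, treated with compound at one concentration, and incubated for 48 hours before percent growth was determined.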 Unmarked numbers belong to inactive results. Active and inactive are the calls of the source. The calls were made as follows: active = growth percent below 10; inactive = the rest.

Assay in all cases: NCI-60 one-dose screen, 48 h (100 = growth as untreated, 0 = no growth, -100 = all killed)
Details in all cases: 10 µM unless noted

Assay [1] deals with HCT-15 colon.
Assay [2] relates to SNB-75 CNS.
The test system of assay [3] is SNB-19 CNS.
The subject of assay [4] is U251 CNS.
In assay [5] the test system is PC-3 prostate.
Assay [6] relates to SK-MEL-5 melanoma.
Assay [7] has as its system UACC-62 melanoma.
For assay [8], the system named is LOX IMVI melanoma.
For assay [9], the system named is SK-MEL-28 melanoma.
In assay [10] the test system is SK-MEL-2 melanoma.
Assay [11] concerns EKVX NSCLC.
Assay [12] has as its system SN12C renal.
Assay [13] relates to UO-31 renal.
Assay [14] deals with TK-10 renal.
Assay [15] has as its system ACHN renal.
For assay [16], the system named is CAKI-1 renal.
For assay [17], the system named is A498 renal.
The subject of assay [18] is CCRF-CEM leukemia.
Assay [19] relates to MOLT-4 leukemia.

On to `O=C(Nc1ccc(Cl)cc1)C1=NCCCCN1`, for which the growth was 55.4% in assay [1]; 95.6% in [2]; 101% in assay [3]; 90.9% in assay [4]; 73% in [5]; 93.6% in assay [6]. The growth in [7] was 45.1%; in assay [8], 30.5%; in [9] it was 111%; in assay [10], 97.7%; in assay [11], 80%; in [12], 94.5%. The growth in assay [13] was 55.4%; in [14], 90%; in assay [15] it was 59.1%; in assay [16] it was 53.8%; in assay [17] it was 98.6%; in assay [18], 89.2%. Further, the growth in [19] is 95.4%.

`O=C(Nc1cccc2c1C(=O)c1cccc(NC(=O)c3ccc(C(=O)Nc4cccc5c4C(=O)c4cccc(NC(=O)c6ccccc6)c4C5=O)cc3)c1C2=O)c1ccccc1`: the growth was 105% in assay [1]; 89.7% in assay [2]; 105% in assay [3]; 101% in [4]; 87.7% in assay [5]; 105% in assay [6]. Further, the growth in [7] is 89%; in [8], 102%; in [9] it was 103%; in assay [10], 73.1%; in assay [11], 86.5%; in assay [12], 96.6%. Besides, the growth was 72.9% in [13]; 121% in assay [14]; 99.9% in assay [15]; 108% in [16]; 117% in assay [17]; 115% in assay [18]. Further, the growth in assay [19] was 75.2%.

In the case of `COc1cccc2cc(N(C)c3nc(C)nc4c3CCC4)ccc12`, the growth was 8.06% (active) in [1]; 30.5% in assay [2]; 30.4% in assay [3]; 5.05% (active) in assay [4]; 9.9% (active) in [5]; -35.5% (active) in assay [6]. Further, the growth is 20.3% in assay [7]; 19.3% in assay [8]; 70.7% in assay [9]; 41% in assay [10]; 56.1% in [11]; 17.2% in assay [12]. In addition, the growth in [13] was 38.7%; in [14], 58%; in assay [15], 27.3%; in [16] it was 18.4%; in assay [17], -11.4% (active); in assay [18], 15.2%. The growth in assay [19] is 14.8%.

On to `COc1cccc(C2C3=C(COC3=O)N(CCO)c3cc4c(cc32)OCCO4)c1` (centres undefined), for which the growth in assay [1] is 2.89% (active); in assay [2] it was -14.1% (active); in [3] it was 9.81% (active); in [4], 2.46% (active); in assay [5], 20.3%; in [6], -12.1% (active). Also, the growth is 24.8% in assay [7]; 22.1% in [8]; 38.7% in [9]; 78.1% in assay [10]; 39.7% in assay [11]; 31% in assay [12]. Also, the growth was 75% in [13]; 66.9% in [14]; 24.8% in assay [15]; 41.6% in assay [16]; -21.8% (active) in assay [17]; 11.5% in assay [18]. In [19], the growth is 11.8%.

`CCOC(=O)C1=CCC(n2cc(F)c(=O)[nH]c2=O)O1` (centres undefined): the growth in [1] is 104%; in [2], 121%; in assay [3] it was 108%; in assay [4], 95.6%; in [5], 102%; in assay [6], 104%. Also, the growth is 108% in assay [7]; 94.7% in [8]; 114% in [9]; 103% in assay [10]; 118% in assay [11]; 104% in assay [12]. Moreover, the growth is 87.8% in assay [13]; 110% in assay [14]; 103% in assay [15]; 102% in assay [16]; 99.9% in assay [17]; 97.4% in assay [18]. In assay [19], the growth was 92.9%.

As for `Cc1c(Cl)cccc1NC(=O)c1sc2nc3c(cc2c1N)CCCC3`, the growth is 24.1% in [1]; 29.6% in assay [2]; 32.6% in assay [3]; 21% in assay [4]; 42.1% in [5]; 31% in assay [6]. Moreover, the growth in assay [7] was 17.3%; in assay [8], 39.1%; in [9] it was 68.6%; in assay [10], 22.1%; in assay [11] it was 52.4%; in [12], 41.2%. Further, the growth was 45.8% in assay [13]; 62.2% in assay [14]; 47.2% in assay [15]; 33.9% in assay [16]; -1.63% (active) in assay [17]; 20.4% in assay [18]. The growth in assay [19] is 21.6%.

As for `CCCS(=O)(=O)Nc1cccc(Nc2ncnc3cc(NC(=O)CCl)ccc23)c1Cl`, the growth in assay [1] was -26.7% (active); in [2] it was -93.3% (active); in assay [3], 0.0363% (active); in assay [5] it was -25.7% (active); in assay [6], -85.3% (active); in assay [7], -66.2% (active). The growth is -83.9% (active) in assay [8]; -22.8% (active) in assay [9]; -32.1% (active) in assay [10]; -14.9% (active) in assay [11]; -76% (active) in assay [12]; -95% (active) in assay [13]. Moreover, the growth in assay [14] was -36.4% (active); in assay [15], -94.4% (active); in assay [16], -74.6% (active); in [17] it was 9.01% (active); in assay [18], 3.74% (active); in [19], 4.33% (active).

Regarding `Cc1c(C(=O)C(SC(=S)N2CCOCC2)SC(=S)N2CCOCC2)nnn1-c1ccc([N+](=O)[O-])cc1`, the growth in [1] was 89.3%; in assay [3], 96.3%; in assay [4], 95.3%; in assay [5], 96.1%; in assay [6], 107%; in assay [7], 88%. Further, the growth in assay [9] is 103%; in assay [10] it was 106%; in [11], 113%; in assay [12], 96.4%; in assay [13], 74.7%; in assay [14], 100%. Moreover, the growth in assay [15] is 98%; in [16], 94.9%; in assay [17] it was 128%; in [18] it was 67.9%; in assay [19], 91.1%.
